TDP-43 tox inh – qHTS of TDP-43 Inhibitors: NCGC Sytravon Library Screen; Potency, µM (top dose mostly 46.1 µM), usual class: activators; yeast TDP-43 toxicity rescue, BacTiter-Glo growth, 24 h; 0.45% of 45,000 active; active = well fitted activation curve with a large enough effect; note: 0% is about no effect; nearly all actives have a fitted effect of over 55% in size
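TDP-43-expressing yeast, pregrown in raffinose, seeded at OD600 0.02 in galactose medium with compound for 24 hr at 30 deg C. Growth read by BacTiter-Glo luminescence, so rescue of toxicity appears as activation.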
Active calls of the source: *. Shown is part of a subset that was picked to be rich in hits. Potency is the fitted concentration of half-maximal effect.

`CCCc1cc(NCc2ccccn2)n2nc(C)c(-c3ccccc3)c2n1` gave TDP-43 tox inh inactive.
O=C(Nc1nnc(SCc2ccccc2)s1)c1cc2c(s1)CCCC2 was read as TDP-43 tox inh inactive.
Cc1ccc(N=c2c([N+](=O)[O-])nn(-c3ccc4c(c3)OCCO4)n2O)cc1F was read as TDP-43 tox inh inactive.
CC(NC(=O)C12CC3CC(CC(O)(C3)C1)C2)c1ccc(Cl)cc1Cl (configuration not stated) was read as TDP-43 tox inh inactive.
`O=C1CC(N2CCN(c3cccc(C(F)(F)F)c3)CC2)C(=O)N1c1ccccc1F` (configuration not stated) gave TDP-43 tox inh 16µM*.
Screening Cc1ccc(OCC(=O)O/N=C(\N)c2cccc([N+](=O)[O-])c2)cc1C returned TDP-43 tox inh inactive.
`O=C(COC(=O)/C=C/c1ccccc1Cl)NCC1CCCO1` (configuration not stated) gave TDP-43 tox inh inactive.
CCOc1ccc(CNC(=O)c2cc3oc4ccccc4c3n2C)cc1 was read as TDP-43 tox inh inactive.
For Cc1nc([N+](=O)[O-])c(C(=O)OCc2ccccc2)n1C the results were TDP-43 tox inh inactive.
For O=C(CN1CCc2ccccc21)NCc1ccccc1Cl the results were TDP-43 tox inh 13µM*.
O/N=C(/c1ccc(Cl)cc1)C1CC1c1ccccc1 (configuration not stated) was read as TDP-43 tox inh 11µM*.
Cc1ccccc1S(=O)Cc1ccc(C(=O)N2CCN(c3cccc(C)c3C)CC2)o1 (configuration not stated) was read as TDP-43 tox inh 20µM*.
Screening O=C1NC(=S)S/C1=C\c1cc2ccccc2nc1N1CCCCC1 returned TDP-43 tox inh 6.3µM*.
Screening COc1ccc(S(=O)(=O)NC(=O)C2(C)CCN2C(=O)c2cccc(F)c2)cc1 (configuration not stated) returned TDP-43 tox inh inactive.
Screening Fc1ccc(Nc2ncnc3sccc23)cc1 returned TDP-43 tox inh 11µM*.
Screening O=C(Nc1ccccc1Cl)C1C2CCCCC21 (configuration not stated) returned TDP-43 tox inh inactive.
Screening CCCC(=O)n1nc(-c2cccnc2)nc1NCc1ccccc1 returned TDP-43 tox inh inactive.
For COc1cc(CNCc2ccco2)cc(OC)c1O the results were TDP-43 tox inh inactive.
`Cc1c(NC(=O)c2cc(-c3cccc(Cl)c3)on2)c(=O)n(-c2ccccc2)n1C` gave TDP-43 tox inh inactive.
CCc1ccccc1NC(=O)C1C2C=CC(O2)C1C(=O)O (configuration not stated) was read as TDP-43 tox inh inactive.
For COc1ccc(-c2nc(CNS(=O)(=O)c3ccc(C)cc3)cs2)cc1 the results were TDP-43 tox inh inactive.
`CN(C(=O)c1cccc(COc2ccc(Cl)cc2Cl)c1)c1ccccc1` gave TDP-43 tox inh inactive.
`CCCS(=O)(=O)NC(=O)C1(C)CCCN(C(=O)C2(c3ccc(Cl)cc3)CCCC2)C1` (configuration not stated) gave TDP-43 tox inh inactive.
CCc1ccc(/C=C(\Cl)c2nc3cc(Cl)ccc3c(=O)[nH]2)cc1 was read as TDP-43 tox inh inactive.
Screening O=C(COC(=O)/C=C/c1ccc(F)cc1)NC1CCCCCC1 returned TDP-43 tox inh inactive.
`CCCCn1c(=O)[nH]c(=O)c2c1nc(-c1ccccn1)n2CC` gave TDP-43 tox inh inactive.
COc1cccc2c1O/C(=N\O)C(C(=O)Nc1cccc(Br)c1)C2 (configuration not stated) was read as TDP-43 tox inh inactive.
Screening COCCNC(=S)N/N=C(\C)c1cc2ccccc2o1 returned TDP-43 tox inh 13µM*.
COc1ccc(C(=O)OCC(=O)N2CCN(C(=O)c3ccco3)CC2)cc1OC was read as TDP-43 tox inh inactive.
For CCN(c1ccccc1)S(=O)(=O)c1nnc(NC(=O)C(C)C)s1 the results were TDP-43 tox inh inactive.
Screening Cc1c(/C=N\NC(=O)C2COc3ccccc3O2)c2ccccc2n1C (configuration not stated) returned TDP-43 tox inh inactive.
For O/N=C/c1ccc(OCc2ccccc2)c(Br)c1 the results were TDP-43 tox inh 11µM*.
For O=C(c1ccccc1)N1CCN(C(=O)c2nn3c(C(F)(F)F)cc(-c4ccccc4)nc3c2Br)CC1 the results were TDP-43 tox inh inactive.
`CC(OC(=O)c1cnc2ccccc2n1)c1ccccc1Cl` (configuration not stated) gave TDP-43 tox inh inactive.
For Cc1ccccc1Nc1nnc(SCC(=O)NCc2cccs2)s1 the results were TDP-43 tox inh inactive.
C/C(=N\Nc1cccc(C(=O)O)c1)c1ccc(Cl)s1 was read as TDP-43 tox inh inactive.
For CC(C)CNC(=O)c1c(F)c(F)c(F)c(F)c1F the results were TDP-43 tox inh inactive.
Screening O=C(CCn1c(=O)c2sccc2n(Cc2cccc(F)c2)c1=O)NCc1ccc2c(c1)OCO2 returned TDP-43 tox inh inactive.
Screening COc1ccc(N2CCOCC2)c(NC(=O)c2ccc(Br)o2)c1 returned TDP-43 tox inh 16µM*.
For COc1cc(/C=C/C(=O)O)ccc1OS(=O)(=O)c1ccc(C)cc1 the results were TDP-43 tox inh inactive.
Screening COCCNc1ncnc2c1ncn2[C@H]1CN(Cc2ccncc2)C[C@@H](CO)O1 returned TDP-43 tox inh inactive.
CN1CCN(C(=O)c2ccc(-c3cnc4cccnn34)cc2)CC1 was read as TDP-43 tox inh inactive.
Screening N/C(=N\OC(=O)CC1CCCCC1)c1ccc([N+](=O)[O-])cc1 returned TDP-43 tox inh 18µM*.
`CCN(CC)c1ncnc2c1ncn2[C@H]1CN(Cc2ccc(Cl)cc2)C[C@@H](CO)O1` gave TDP-43 tox inh inactive.
Screening C/C(=N\Nc1ccc(Cl)c(C(=O)O)c1)c1cccc2ccccc12 returned TDP-43 tox inh inactive.
Screening O=C(c1cc[n+]([O-])cc1)N1CCCC(N2CCN(c3cccc(C(F)(F)F)c3)CC2)C1 (configuration not stated) returned TDP-43 tox inh inactive.
`CN(CCOc1ccccc1)CC(=O)Nc1ccc(Br)cc1F` gave TDP-43 tox inh inactive.
For COc1ccc(OC)c(C(C(=O)NC2CCCCC2)N(Cc2ccco2)C(=O)c2ccccn2)c1 (configuration not stated) the results were TDP-43 tox inh inactive.
For S=C(NCCc1cnc[nH]1)NC1CCCC1 the results were TDP-43 tox inh inactive.
CC(=O)N1CCN(C(=O)C2CCN(S(=O)(=O)c3ccccc3C(F)(F)F)CC2)CC1 was read as TDP-43 tox inh inactive.
Screening O=C(Nc1ccc(Oc2cccnc2)cc1)c1ccccc1Cl returned TDP-43 tox inh inactive.
Cc1ccc2c(c1)/C(=C/c1ccccc1)C(=O)N2 was read as TDP-43 tox inh 22µM*.
`C/C(=N/NS(=O)(=O)c1ccc(C)cc1)[C@H]1C[C@@H]1c1ccccc1` gave TDP-43 tox inh inactive.
Screening NS(=O)(=O)c1cccc(NC(=O)COC(=O)/C=C/c2nc3ccccc3s2)c1 returned TDP-43 tox inh inactive.
Cc1nn(-c2ccccc2)c(N)c1Sc1ccc([N+](=O)[O-])cc1 was read as TDP-43 tox inh 14µM*.
Screening c1ccc(-c2nc(N3CCOCC3)sc2-c2ccccc2)cc1 returned TDP-43 tox inh 25µM*.
Screening O=C(NC(=S)Nc1ccccc1)c1ccc(-c2ccccc2)cc1 returned TDP-43 tox inh inactive.
For CS(=O)(=O)N1CCC(C(=O)NCc2ccc(F)cc2)CC1 the results were TDP-43 tox inh inactive.
CCCN(CC(=O)Nc1ccccc1Br)CC(=O)Nc1ccc(F)c(F)c1F was read as TDP-43 tox inh 11µM*.
Nc1c(C(=O)Nc2ccc(Cl)c(C(F)(F)F)c2)sc2nc(-c3ccncc3)ccc12 was read as TDP-43 tox inh inactive.
O=C(NCC1CCCCC1)c1cccc([N+](=O)[O-])c1 was read as TDP-43 tox inh inactive.

Screening results as filed in PubChem BioAssay.
